Experimental data from the supplement of paper PMC6555819.

What was measured:
Assay in all cases: PBM binding z-score (relative to random genomic background probes); higher = stronger binding; sequences stand for … in GC…GCGATTGACAGCGTAGAATGAAGG
[1] = test system: FXR:RXRa (NR concentration 270 nM, RXRa partner concentration 90 nM)
Outline: (§1)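 The probes on custom Agilent 4×180K protein-binding microarrays were double-stranded, with 34-nt variable regions bearing direct-repeat seeds, single-nucleotide variants, half-site ablations and random human genomic background sequences. Incubation lasted 1 h with ligand-free nuclear receptor dimers in PBS pH 7.4, 2% milk, 0.02% Triton X-100, 1 mM DTT, 0.2 mg/mL BSA and 0.4 mg/ml salmon testes DNA. Antibodies against each partner (one per run) detected bound dimers, and fluorescence scans were regression-normalized. Binding z-scores take the random background probes as reference.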

[2] = test system: LXRa:RXRa (NR concentration 270 nM, RXRa partner concentration 90 nM)
Outline: as §1

[3] = test system: LXRa homodimer (NR concentration 270 nM)
Outline: as §1

[4] = test system: LXRb:RXRa (NR concentration 270 nM, RXRa partner concentration 90 nM)
Outline: as §1

[5] = test system: LXRb homodimer (NR concentration 270 nM)
Outline: as §1

[6] = test system: PPARa:RXRa (NR concentration 270 nM, RXRa partner concentration 90 nM)
Outline: as §1

[7] = test system: PPARg:RXRa (NR concentration 180 nM, RXRa partner concentration 90 nM)
Outline: as §1

[8] = test system: PPARg:RXRa 270nM:90nM, anti-RXR (NR concentration 270 nM, RXRa partner concentration 90 nM)
Outline: as §1

[9] = test system: PPARg:RXRa 30nM:10nM, anti-RXR (NR concentration 30 nM, RXRa partner concentration 10 nM)
Outline: as §1

[10] = test system: PPARg:RXRa 90nM:30nM, anti-RXR (NR concentration 90 nM, RXRa partner concentration 30 nM)
Outline: as §1

[11] = test system: PPARg:RXRa DBDmut IVT, anti-RXR (DBD mutation: RXRa K156A/R161A, NR concentration 270 nM, RXRa partner concentration 90 nM)
Outline: as §1

[12] = test system: PPARg:RXRa IVT, anti-PPARg (NR concentration 270 nM, RXRa partner concentration 90 nM)
Outline: as §1

[13] = test system: PPARg DBDmut:RXRa IVT, anti-PPARg (DBD mutation: PPARg1 K132A/R137A, NR concentration 270 nM, RXRa partner concentration 90 nM)
Outline: as §1

[14] = test system: PPARg DBDmut IVT, anti-PPARg (DBD mutation: PPARg1 K132A/R137A, NR concentration 270 nM)
Outline: as §1

[15] = test system: PPARg homodimer (NR concentration 180 nM)
Outline: as §1

[16] = test system: PXR:RXRa (NR concentration 270 nM, RXRa partner concentration 90 nM)
Outline: as §1

[17] = test system: PXR homodimer (NR concentration 270 nM)
Outline: as §1

[18] = test system: RARa:RXR (NR concentration 270 nM, RXRa partner concentration 90 nM)
Outline: as §1

[19] = test system: RARa homodimer (NR concentration 270 nM)
Outline: as §1

[20] = test system: RARb:RXRa (NR concentration 270 nM, RXRa partner concentration 90 nM)
Outline: as §1

| Sequence | PBM binding z-score [1] | PBM binding z-score [2] | PBM binding z-score [3] | PBM binding z-score [4] | PBM binding z-score [5] | PBM binding z-score [6] | PBM binding z-score [7] | PBM binding z-score [8] | PBM binding z-score [9] | PBM binding z-score [10] | PBM binding z-score [11] | PBM binding z-score [12] | PBM binding z-score [13] | PBM binding z-score [14] | PBM binding z-score [15] | PBM binding z-score [16] | PBM binding z-score [17] | PBM binding z-score [18] | PBM binding z-score [19] | PBM binding z-score [20] |
| --- | --- | --- | --- | --- | --- | --- | --- | --- | --- | --- | --- | --- | --- | --- | --- | --- | --- | --- | --- | --- |
| CCGACTGGTGCAAAGGTTACCATACTCAGTACGA | 0.595 | 1.59 | 0.244 | 1.89 | -0.483 | 3.86 | 6.69 | 6.67 | 4.73 | 6.75 | 0.299 | 2.67 | 0.0281 | -0.547 | 1.18 | 2.07 | -0.109 | 2.87 | 0.34 | 1.96 |
| TAGCCTAGGTCATGGGCCAGTCTACCACGCGAAC | 4.36 | 3.2 | 0.0919 | 2.04 | -0.312 | 4 | 3.34 | 3.49 | 0.699 | 2.48 | 1.64 | 3.21 | 0.44 | 0.137 | 1.7 | 1.48 | -0.884 | 2.52 | -0.257 | 3.74 |
| CCAGACTGGTGAGAAGGTAACTCAGCCTCGATTA | -0.309 | -0.491 | -0.22 | -0.472 | -0.739 | -0.19 | 0.0437 | -0.117 | -0.431 | -0.102 | -0.548 | -0.378 | -1.06 | -0.669 | 0.4 | -0.321 | -0.553 | -0.228 | -0.0331 | -0.455 |
| GTAGCAAGGTGAATAGGTCGTTGATGAGTAGGCG | 0.435 | 0.286 | -0.884 | 0.119 | -1.35 | 2.05 | 0.986 | 1.48 | 0.12 | 0.807 | 1.19 | 1.9 | -0.625 | -1.04 | 0.211 | 0.451 | -0.13 | 1.08 | -0.0167 | 1.74 |
| CAAACTAGGTCAAGCTCAAAGTCGGTTTGTGCCA | 4.15 | 2.87 | 0.38 | 1.86 | 0.134 | 4.98 | 7.79 | 7.36 | 4.77 | 7.27 | 8.39 | 8.97 | 4.04 | 1.47 | 1.52 | 1.38 | -0.401 | 2.52 | 0.322 | 4.33 |
| TCATATAGGTAAATGTTAGGTGAAAGTCCGATCT | 1.64 | 1.44 | 0.543 | 1.22 | 0.304 | 1.64 | 1.04 | 2.53 | 4.07 | 3.22 | 4.12 | 2.63 | 1.47 | 1.82 | 1.66 | 0.918 | 0.8 | 1.63 | 1.9 | 0.728 |
| GCTCGGAGGACAAGGTCAGAACTTTGTCCGTAGA | 1.86 | 1.64 | -0.253 | 1.31 | -0.462 | 2.22 | 0.592 | 1.57 | 0.0801 | 0.802 | -0.664 | 0.754 | -0.824 | -0.981 | 0.718 | 1.87 | -0.398 | 2 | -0.812 | 3.2 |
| CCTTACGGGACACGAGGTTATAGCACGACGAGCG | 0.657 | 0.725 | 0.391 | 0.535 | -0.204 | 1.27 | 1.38 | 0.573 | 0.0152 | 0.477 | 0.526 | 0.867 | 0.559 | 0.413 | 0.721 | 0.701 | 0.477 | 0.935 | 0.721 | 1.11 |
| TTACCAAGGTGAAGGTCGTTGAACCCTCTGTAGA | 3.72 | 3.95 | 1.78 | 2.99 | -0.723 | 3.27 | 3.46 | 4.28 | 2.15 | 3.9 | 1.76 | 3.38 | 0.136 | 0.367 | 0.968 | 3.18 | 0.277 | 3.4 | -0.283 | 2.4 |
| AGTCAAAGTTCACTAGGTACCGTAAGATTCAGCT | 4.67 | 5.23 | 3.18 | 3.05 | 0.945 | 4.23 | 5.85 | 6.01 | 2.8 | 5.22 | 1.61 | 3.48 | 1.07 | 0.221 | 2.63 | 4.09 | 3.98 | 2.9 | 1.09 | 4.74 |
| TAGCCTAGGTCATTTAGGGGCCAGTATAGAAAGC | 4.42 | 4.04 | 0.996 | 3.09 | 1.69 | 3.41 | 1.46 | 2.15 | 0.169 | 1.49 | 1.79 | 2.38 | 0.515 | -0.286 | 1.87 | 2.34 | -0.166 | 3.45 | -0.429 | 3.6 |
| CCTGTTAGTTGACCATAAGGGCAACCGAAGCTCG | 0.874 | 0.297 | 0.378 | 0.396 | 0.499 | 0.707 | 0.162 | 0.397 | 0.0716 | 0.159 | 0.268 | 0.863 | 0.531 | 0.804 | 1.39 | 0.426 | 0.794 | 0.804 | 1.03 | 1.74 |
| CCGACTGGGGCAGAAAGGTTACAATACCATCCGG | 0.452 | 0.428 | -0.0734 | 1.17 | -0.707 | 2.02 | 1.77 | 2.68 | 0.821 | 2.01 | 1.65 | 1.7 | -0.655 | -0.38 | 0.958 | 1.14 | -0.0674 | 1.67 | 0.24 | 1.73 |
| CCGACTGGGGCATAAGGTTACTATAAGCCAGCCC | 0.52 | 3.57 | 0.0863 | 1.26 | -1.18 | 1.63 | 2.33 | 2.96 | 0.95 | 2.34 | 2.65 | 3.13 | -0.815 | -1.53 | 0.494 | 0.29 | -0.23 | 0.911 | -0.358 | 1.45 |
